Source: PubChem (National Center for Advancing Translational Sciences (NCATS))
Shown are actives, neighbours in structure and some others; about 18% of the full set was active somewhere.
TDP1 cell noCPT = qHTS for Inhibitors of human tyrosyl-DNA phosphodiesterase 1 (TDP1): qHTS in cells in absence of CPT; hit rate 15% among 420,000; Potency, µM (series often up to 46.2 µM), for inactives: at the top dose activity change, negative = growth inhibition, most hits filed as inhibitors; AID 686978, 2013; DT40 Tdp1-/- hTDP1 cells, no CPT, ATP luminescence, 48 h; further: potency means the concentration at half of the fitted maximal effect; nearly all actives have a fitted effect of over 55% in size
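Seeded 400 DT40-hTDP1 cells/well (vehicle DMSO, no 20 nM CPT); pinned compounds; ≥48 hr at 37 °C; CellTiter-Glo luminescence as viability measure.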
CtBP-E1A inh = inhibitors of CtBP/E1A interaction. hit rate 0.49% among 340,000. activity change, % (concentration not given with the values). AlphaScreen GST-E1A/His-CtBP binding, 1536-well; active compounds read low; in the data active means activity change below about -65%; inconclusive means mostly about -30% to -63%
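In 5 uL wells, 23 nL compound meets equimolar GST-E1A and His-CtBP (5X stock 125 nM each) for 2 h, 37 °C. Beads (5X, 50 ug/mL) then 1 h, 37 °C, dark.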
DT40 TDP1 CPT = DT40-hTDP1 cell growth loss with CPT | chicken DT40 Tdp1-/-;hTDP1 cells + 20 nM CPT, ATP luminescence, 48 h | Potency, µM (series often up to 46.2 µM), without a hit: top-dose activity change, negative = growth inhibition, usual class: inhibitors | hit rate 12% among 420,000 | AID 686979; further: potency means the concentration at half of the fitted maximal effect; nearly all actives have a fitted effect of over 55% in size
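Cell growth measured by CellTiter-Glo luminescence after a minimum 48 h, 37 C compound exposure with 20 nM CPT in Tdp1-knockout DT40 cells stably expressing hTDP1, seeded 400/well; qHTS titration format.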
Six1-Eya2 blk = Six1/Eya2 interaction inhibition | Q15475+O00167 | activity change, % (test concentration not listed) | AlphaScreen GST-Six1/His-Eya2 binding, biochemical; active compounds read low | hit rate 0.56% among 360,000; in the data active means activity change below about -65%; inconclusive means mostly about -30% to -63%
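AlphaScreen luminescence read after one hour at 37 °C in darkness. Pin-transferred compounds met GST-Six1 and His-Eya2 protein (5X stock 250 nM/500 nM) plus glutathione donor and Ni-chelate acceptor beads (5X, 50 ug/mL).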
TDP1 block = blocks human tyrosyl-DNA phosphodiesterase 1; AID 485290; Potency, µM (titrated, usually from 130 µM), for inactives: at the highest dose activity change, negative = inhibition, most hits filed as inhibitors; hit rate 0.28% among 350,000; recombinant TDP1, AlphaScreen DNA substrate cleavage; further: potency means the concentration at half of the fitted maximal effect; nearly all actives have a fitted effect of over 40% in size
Target sequence (Q9NUW8 whole entry, looked up): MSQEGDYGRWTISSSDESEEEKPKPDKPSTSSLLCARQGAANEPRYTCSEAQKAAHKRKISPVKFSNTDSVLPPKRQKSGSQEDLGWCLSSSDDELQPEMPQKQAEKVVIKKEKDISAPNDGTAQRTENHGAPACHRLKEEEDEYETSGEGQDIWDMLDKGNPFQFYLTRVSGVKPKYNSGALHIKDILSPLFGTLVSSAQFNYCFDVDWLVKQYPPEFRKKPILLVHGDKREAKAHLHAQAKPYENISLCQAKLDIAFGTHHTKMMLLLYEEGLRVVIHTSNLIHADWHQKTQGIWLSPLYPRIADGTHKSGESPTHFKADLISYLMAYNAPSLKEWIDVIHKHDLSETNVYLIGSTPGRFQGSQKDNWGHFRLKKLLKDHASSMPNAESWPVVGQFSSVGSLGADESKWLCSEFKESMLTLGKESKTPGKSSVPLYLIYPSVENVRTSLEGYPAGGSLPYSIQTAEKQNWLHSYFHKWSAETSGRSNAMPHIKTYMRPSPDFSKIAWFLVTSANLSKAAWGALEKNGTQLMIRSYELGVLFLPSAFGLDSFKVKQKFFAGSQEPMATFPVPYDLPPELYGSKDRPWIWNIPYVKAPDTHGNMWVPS
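Steps: enzyme plus compound, 15 min RT; add biotin/phosphotyrosine-FITC oligonucleotide (15 nM final), react 5 min; add donor/acceptor beads (10 ug/ml final), 10 min; read AlphaScreen. Tdp1 at 1 nM final.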
IL-1B inflam inh = inhibitors of inflammasome signaling (IL-1 beta secretion). THP-1 LPS/ATP IL-1B secretion, AlphaLISA, 16 h; active compounds read low. activity change, % at 57.5 µM. hit rate 4.7% among 360,000; in the data active means activity change below about -50%; inconclusive means mostly about -30% to -49%
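THP-1 cells pretreated 1 hr with compounds (up to 57.5 uM final), then stimulated with LPS (250 ng/mL final) plus ATP (1.25 mM final); secreted IL-1B measured by AlphaLISA after 16 hr, decreased signal indicating inhibition.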
Active calls of the source: *; u = inconclusive; x = not tested or not shown; ! = a repeat was not active; [ ] = another dose, or the depositor's remark. Unless noted, the call rests on the fitted dose curve; in most records, active means well fitted curve in the direction sought with a large enough effect; inconclusive means small, poorly fitted or top-dose-only effect, or another doubt; inactive means no such curve, though single readings can be large; an effect the other way counts as inactive or inconclusive. On the % scale 0 is the no-effect control and ±100 the full control effect.

SMILES	TDP1 cell noCPT	CtBP-E1A inh	DT40 TDP1 CPT	Six1-Eya2 blk	TDP1 block	IL-1B inflam inh
CCCCC(=O)N(CCOC)c1nnc(-c2cccnc2)s1	4%	1	1%	2	5%	-2
O=C(NC1CCCC1)C(c1ccco1)N1CCN(c2c(Cl)cncc2Cl)CC1 (stereo not given)	u	3	u	0	x	-15
Clc1ccc2c(SCC3CO3)c3ccccc3nc2c1 (stereo not given)	1.2µM*	0	0.46µM*	2	x	u
Cc1cc(OCCCCCn2ccnc2)cc(C)c1Cl	13µM*	-5	u	-9	-2%	-13
COc1cccc(C2=NS(=O)(=O)N(C)C(C(=O)Nc3ccccc3SC)=C2)c1	u	x	16µM*	x	9%	x
Cc1ccc(N2CN(CCC3=CCCCC3)CNC2=S)cc1	u	x	u	-11	5%	0
Cc1ccc(C(O)(CNCc2ccccc2)c2ccccc2)cc1 (stereo not given)	u	11	u	9	x	u
O=C(c1ccc(Nc2nc3ccccc3n3nnnc23)cc1)N1CCN(c2ccc(F)cc2)CC1	9.2µM*	x	10µM*	x	2%	x
CC(=O)c1nn(-c2cccc(Br)c2)cc1C(=O)c1ccccc1	-20%	4	-2%	5	2%	-5
CCOc1ccc(S(=O)(=O)NCc2ccncc2)cc1NC(=O)c1ccccc1	1.2µM*	-8	3.7µM*	-9	x	-9
CC1CCCC(C)N1C(=O)c1ccc(CS(=O)(=O)c2ccccc2)cc1 (stereo not given)	15µM*	14	u	7	5%	24
Cc1ccccc1/C=N/NC(=O)c1ccc(-n2cnnn2)cc1	-1%	x	0%	-1	-7%	-14
COc1ccc(CC(=O)Nc2ccccc2-c2ccccc2)cc1OC	21µM*	3	16µM*	-4	11%	-28
Cc1ccccc1NC(=O)c1ccc(F)c(S(=O)(=O)NC2CCCC2)c1	-10%	x	6%	x	5%	x
CC#CC(=O)N1CCC(C(=O)Nc2ccc(Oc3ccccc3)nc2)CC1	u	2	u	3	1%	-13
CCOC(=O)Cc1cnc(NC(=O)NC(C(=O)OCC)(c2ccccc2)C(F)(F)F)s1 (stereo not given)	-1%	-6	2%	2	3%	-19
COc1ccc(CN2CCN(C(C)C(=O)N(C)Cc3cccc(F)c3)CC2)cc1OC (stereo not given)	u	x	-24%	1	x	8
COc1ccc(C(c2nnnn2-c2ccc3c(c2)OCCO3)N2CCN(C/C=C/c3ccccc3)CC2)cc1 (stereo not given)	16µM*	u	16µM*	-24	x	u
CN(N)c1nc(-c2ccccc2)nnc1C(F)(F)F	-17%	-9	-6%	0	3%	-13
COc1ccccc1CNC(=O)CSc1nc2nc(C)c(Cc3ccccc3C)c(C)n2n1	5.2µM*	x	15µM*	x	3%	x
CCC(=O)N=c1sc2cc([N+](=O)[O-])ccc2n1CCOC	u	2	-9%	7	3%	11
Cc1cc(N/N=C/c2ccccc2O)nc(-c2ccccc2O)n1	u	14	-26%	-7	-1%	0
COc1cc(/C=C/c2nc3ccccc3s2)cc(OC)c1O	-18%	3	-1%	12	-2%	-11
Cc1nn(Cc2ccccc2)c(C)c1C(=O)OCC(=O)c1cc(C)n(CC(F)(F)F)c1C	26µM*	-10	26µM*	-17	5%	0
CC(=O)N1CCc2cc(Br)cc(S(=O)(=O)N3CCC(C(=O)Nc4cccc(C)c4C)CC3)c21	-23%	x	-1%	x	5%	x
SMILES	TDP1 cell noCPT	CtBP-E1A inh	DT40 TDP1 CPT	Six1-Eya2 blk	TDP1 block	IL-1B inflam inh
CCOc1ccccc1NC(=O)c1cc(S(=O)(=O)NCc2ccco2)ccc1F	-82%	x	15µM*	15	-5%	-7
CN(C)c1ccc(/C=N/NC(=O)C(=O)/C=C2\NC3(CCCC3)Cc3ccccc32)cc1	21µM*	21	26µM*	-21	3%	-14
CCOC(=O)C1=CN(Cc2cccc(F)c2)S(=O)(=O)NC1CCc1ccccc1 (stereo not given)	26µM*	12	u	-6	-3%[56.1 µM]	u
Cc1ccc(Cl)cc1NC1=NC(=S)N(C(C)C)C12CCCCC2	18µM*	7	u	4	5%	-23
CCCNC(=O)c1nnsc1S(=O)c1ccc(Cl)cc1 (stereo not given)	0.52µM*	-1	0.41µM*	3	0%	-102*
CCOc1ccc(C2N3CC4(C(C)C)CN2CC(C(C)C)(C3)C4=O)cc1OC (stereo not given)	u	x	u	x	7%	x
O=C(COc1ccccc1-c1ccccc1)NCc1ccco1	-26%	-4	-31%	-11	-3%	-51*
O=C(OCc1ccccc1)N1CCC2CC1c1cc(-c3ccc4c(c3)OCO4)ccc12 (stereo not given)	u	-2	15µM*	-5	x	9
CC(C)n1cnc2c(Nc3cccc(F)c3)nc(NCCO)nc21	-27%	-5	-7%	-6	4%	-9
Cc1nn(-c2nc(-c3ccc(F)cc3)cc(C(F)(F)F)n2)c(C)c1Br	18µM*	x	u	x	-5%	x
CCC(C)NC(=O)CSc1n[nH]c(-c2cc(Cl)ccc2OC)n1 (stereo not given)	u	-1	-8%	-9	3%	8
O=C(c1cccs1)N1CCN(c2nc3ccccc3s2)CC1	u	-2	u	1	2%	52
Cc1n[nH]c(C)c1S(=O)(=O)N1CCN(S(=O)(=O)c2ccccc2C#N)CC1	3%	x	1%	4	0%[56.1 µM]	-17
CSc1ncc(C(=O)Nc2cccnc2)c(C(F)(F)F)n1	-1%	4	-11%	4	x	-1
CCN(CC)S(=O)(=O)c1cccc(-c2nnc(SCc3nc4ccccc4s3)o2)c1	21µM*	5	u	-2	2%	-26
CCCCCC(=O)N1CCCC1	-16%	-2	2%	-5	-3%	4
COc1cccc(NC(=O)N2CCN(c3nnnn3-c3ccccc3)CC2)c1	u	9	-10%	-4	-3%	18
Cc1cc(C)c(OCCCCN(C)Cc2ccccc2)c(C)c1	23µM*	x	u	u	x	-2
O=C(NNC(=O)C12CC3CC(CC(C3)C1)C2)c1ccccc1O	8.2µM*	1	8.2µM*	-7	-2%	11
